Laboratory results as given in PubChem BioAssay (NCI).
This is part of a sample that, as a whole, favours compounds with a hit. Of some 83,000 tested, about 20% had one in any assay.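 The endpoint reported here, percent growth, reads 100 for growth as untreated, 0 for no net growth and -100 for all cells dead.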 Values without a mark were called inactive. Active and inactive are the calls of the source.

Each compound was assayed on ACHN renal (assay: NCI-60 one-dose screen, 48 h (100 = growth as untreated, 0 = no growth, -100 = all killed)). Settings: 10 µM unless noted.
Description: Growth inhibition of the ACHN human tumor cell line is measured as a screen for anti-cancer activity. Cells are grown in 96 well plates and exposed to the test compound for 48 hours. Compounds are tested at a single concentration, which is 10^-5 M for most compounds. The reported endpoint is percent growth (GI% or GIPRCNT), where numbers from 0 - 100% represent growth inhibition, and numbers from -100% - 0 represent cell death. For example, a value of 40 represents 60% growth inhibition. A value of 0 means no net growth occurred over the course of the experiment. A value of -40 indicates 40% of cells at the beginning of the experiment died by the end of the experiment. A value of -100 means all cells are dead at the end of the experiment.
NCI-60 Human Tumor Cell Lines Screen was performed using the standard one-dose NCI protocol, which is described in more detail at https://dtp.cancer.gov/discovery_development/nci-60/default.htm.
Compounds with GIPRCNT values below 10 were considered active. Activity score was based on GIPRCNT using the following formula: […]
Score is 0 for GIPRCNT values of 100 or above, 50 for GIPRCNT values of 0, and 100 for GIPRCNT values of -100.

Structure (SMILES) | growth
CN1CCN(Cc2ccc(NC(=O)c3cncc(C#Cc4cnc5ccc(OCC6(C)COC6)nn45)c3)cc2C(F)(F)F)CC1 | -96.1% (active)
CN1CCN(c2nc(-c3csc(-c4ccccc4)n3)cc3ccccc23)CC1 | 16.1%
Nc1nc(-c2cccc([N+](=O)[O-])c2)c(N=Nc2ccc(Br)cc2)s1 | -96.7% (active)
Cn1ccnc1C(=O)/C=C/c1ccc(CNC(=O)c2ccc(S(F)(F)(F)(F)F)cc2)cc1 | 49.8%
CNC(=O)c1cc(Oc2ccc3nc(NC(=O)c4cc(N5CCOCC5)cc(C(F)(F)F)c4)sc3c2)ccn1 | 87.9%
C=C=COc1cccc(/C(N)=N/C(N)=N/c2nc3ccccc3s2)c1 | 79.7%
N#Cc1cnc2ccc(-c3cnc(N)nc3)cc2c1N1CCc2cc(F)c(Cl)cc21 | 7.59% (active)
CC(C)C[C@@H]1N[C@@]2(C(=O)Nc3ccccc32)[C@@H](c2ccc(F)cc2)[C@@H]1C(=O)c1ccc(O)cc1 | 80.1%
Cn1ccnc1C(=O)/C=C/C=C/c1ccc(C(=O)Nc2ccc(F)cc2)cc1 | 21.9%
O=C(CSc1nc2ccccc2c(=O)n1-c1ccc(Cl)cc1)N/N=C/c1ccc(N2CCCCC2)cc1 | 17.4%
O=C(O)c1ccc(-n2cc(CNc3cc(F)c(F)c(F)c3)c(-c3ccc(F)cc3)n2)cc1 | 71.4%
COc1cc2c(cc1OC)C(Sc1ccc(F)cc1)c1c(nc(N)c(C#N)c1N)O2 (stereo not given) | -99.3% (active)
C=C(C)[C@@H]1CC[C@]2(COP(=O)(OCC)OCC)CC[C@]3(C)[C@H](CC[C@@H]4[C@@]5(C)CCCNC(C)(C)[C@@H]5CC[C@]43C)[C@@H]12 | 59.2%
N#Cc1cccc(NC(=O)c2cc(-c3ccc(F)cc3F)ccc2O)c1 | 5.79% (active)
CCCCCc1ccc(S(=O)(=O)Nc2cccc(-c3csc(NC(=O)CNCCN(C)C)n3)c2)cc1 | 96.4%
O=S(=O)(NCCCNc1nccc(-c2[nH]c(-c3ccccc3)nc2-c2ccc(Cl)c(O)c2)n1)c1cccc2ccccc12 | 19.6%
CN1CCC(n2cc(Nc3ncc4c(=O)n(-c5c(Cl)cccc5Cl)cc(Br)c4n3)cn2)CC1 | 24%
C=C(C=O)[C@@H]1CC[C@]2(CO)CC[C@]3(C)[C@H](CC[C@@H]4[C@@]5(C)CCCNC(C)(C)[C@@H]5CC[C@]43C)[C@@H]12 | 88.9%
N#C/C(=C\c1ccc(-c2ccc(Cl)cc2Cl)o1)c1ccc(F)cc1 | 89.9%
O=C1C(c2ccccc2)=C(N2CCc3ccccc32)OC1(Cl)Cl | -63.8% (active)

Structure (SMILES) | growth
C[C@@H]1C[C@H]2C(=O)O[C@@H](C)C(NC(=O)[C@H](Cc3cc(F)cc(F)c3)NC(=O)Nc3ccc(C4CC4)cc3F)C(=O)N3CCC[C@H]3C(=O)N3CCCC[C@H]3C(=O)N[C@@H](CO)C(=O)N2C1 (stereo not given in full) | 28.6%
O=C1CCCC2=C1C(c1c[nH]c3ccc(Br)cc13)Cc1cc(Br)ccc1N2 (stereo not given) | 36.2%
CC(C)(C)CC(C)(C)n1nnnc1C(Nc1nccs1)c1cc2cccc3ccc4cccc1c4c32 (stereo not given) | 96.1%
CCNC(=O)N1CCc2cc(OC)c(OCCc3ccc(OC)nc3)cc2C1c1ccc(OC)cc1C (stereo not given) | 32.2%
C=C(C=O)[C@@H]1CC[C@]2(COC(C)=O)CC[C@]3(C)C(CC[C@@H]4[C@@]5(C)CC[C@H](OC(C)=O)C(C)(C)[C@@H]5CC[C@]43C)[C@@H]12 (stereo not given in full) | -54.3% (active)
COc1cc(OC)c(/C=C/S(=O)(=O)Cc2ccc(OC)c(NCC(=O)NO)c2)c(OC)c1 | 27.9%
O=C(c1ccc(Cl)cc1)C1[C@H](c2ccc(Cl)cc2)[C@@H](c2ccccc2)NC12C(=O)Nc1ccccc12 (stereo not given in full) | 34.5%
CC1=NC2=NC(=O)/C(=C3/N=C(C)C=C(c4ccccc4)N3N)NN2C(c2ccccc2)=C1 | 101%
c1cn2c(ccc3nc(-c4cn[nH]c4)c4c(c32)CCCC4)n1 | 26.4%
CCO/C=N/C1=C(C#N)C(c2ccc(OC)cc2)c2sc3c(C)cccc3c2O1 (stereo not given) | 37.6%
CCCSc1nc(Nc2ccc(/C(C)=N\NC(N)=S)cc2)c(C#N)c(-c2ccccc2)n1 | 35.4%
CCNC(=O)N1CCc2cc(OC)c(OCCc3ccc(OC)nc3)cc2C1c1ccc(C)cc1C (stereo not given) | 25%
O=C1/C(=C/C=C/c2ccco2)SC(=S)N1c1ccccc1 | 67.3%
COc1cc(-c2nc3sccn3c2-c2ccnc(S(C)(=O)=O)n2)ccc1F | 90.4%
CC1(C)[C@@H](O)CC[C@]2(C)[C@H]3CC[C@@H]4[C@H]5[C@H](C(=O)/C=C\c6ccccn6)CC[C@]5(O)CC[C@@]4(C)[C@]3(C)CC[C@@H]12 | 32.6%
O=C(Nc1nonc1-c1ccccc1)c1ccc(C(F)(F)F)cc1 | 82.1%
CCO/C=N/C1=C(C#N)C(c2ccc(F)cc2)c2sc3c(CC)cccc3c2O1 (stereo not given) | 28.4%
CNC(=O)c1c(NC(=O)c2cccc(C(F)(F)F)c2F)sc2c1CCC(=O)C2 | 4.75% (active)
C#Cc1nc(C(C)=O)cs1 | 106%
CC(C)c1ccc(NCc2cn(-c3ccc(C(=O)O)cc3)nc2-c2cc(C(F)(F)F)cc(C(F)(F)F)c2)cc1 | 92.6%
